PubChem BioAssay AID588651 (The Scripps Research Institute Molecular Screening Center, 2011)
Active and inactive are the calls of the source. Cut-off read from the data, not from the text of the source: active = inhibition above about 65%; inactive = the rest.

System: Antitargets
Assay: Fam108b inhibition by ABPP, late-stage follow-up, biochemical, gel-based ABPP, recombinant soluble Fam108b, HTS hits, complex proteome (AID 588651);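 note: Fam108b spiked into mouse brain membrane proteome; tested at 20 µM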
Conditions: FP-rhodamine labeling in proteome

Row | SMILES | outcome
1 | Oc1oc(-c2ccccc2Br)nc1C=Nc1ccccn1 | active
2 | COc1ccc(S(=O)(=O)/N=C2\C=C(Nc3ccc(O)cc3)C(=O)c3ccccc32)cc1 | inactive
3 | Nc1cc2nsnc2cc1Br | inactive
4 | Cc1nc2scc(-c3ccccc3)c2c(=O)o1 | inactive
5 | COc1cc2c(cc1NC(=S)Nc1cccc(C(F)(F)F)c1)oc1ccccc12 | inactive
6 | Fc1ccc2nc(Nc3nc4cc5c(cc4s3)OCO5)sc2c1 | inactive
7 | CCCCCCCCCCCCCCCC[n+]1ccc(C=NO)cc1 | inactive
8 | CCNc1ccc2noc3c2c1C(=O)c1ccccc1-3 | inactive
9 | Oc1cccc2cc3cccc(O)c3c(O)c12 | active
10 | Cc1cc(Nc2ccc(Cl)cc2)nc(NCc2ccccc2)n1 | inactive
11 | CCN(c1ccccc1)S(=O)(=O)c1ccc(NC(=O)c2nc(S(C)(=O)=O)ncc2Cl)cc1 | inactive
12 | Cc1ccc(C)c(-n2c3nc(=O)[nH]c(=O)c-3cc3cc([N+](=O)[O-])ccc32)c1 | inactive
13 | O=C(O)C1Nc2ccc(Br)cc2C2C=CCC12 (centres undefined) | inactive
14 | CC1CCN(S(=O)(=O)c2ccc(C(=O)Nc3ccccc3-c3nc4ccccc4[nH]3)cc2)CC1 | inactive
15 | Cc1ccc(S(=O)(=O)/N=C2\C=C(Nc3cccc(C(=O)O)c3)C(=O)c3ccccc32)cc1 | inactive
16 | O=C1C(Cl)=C(Nc2ccc3cn[nH]c3c2)C(=O)c2ccccc21 | inactive
17 | CC(C)(C)c1nc2scc(-c3cccs3)c2c(=O)o1 | inactive

Row | SMILES | outcome
18 | O=C(Nc1cccc(-c2csc(Nc3ccc(Cl)cc3)n2)c1)c1cc([N+](=O)[O-])cc(C(F)(F)F)c1 | inactive
19 | CC1(C)CC(=O)C2=C(C1)c1c(ccc3ccccc13)NC2c1cc([N+](=O)[O-])cc([N+](=O)[O-])c1O (centres undefined) | inactive
20 | O=c1ccc2cc3c([nH]c4ccc(Br)cc43)oc-2c1O | inactive
21 | Oc1ccccc1-c1nc2c3ccccc3c3ccccc3c2[nH]1 | inactive
22 | Oc1ccc(C=NNc2ccnc3cc(Cl)ccc23)c(O)c1O | active
23 | Cc1nc2scc(-c3ccc(Cl)cc3)c2c(=O)o1 | inactive
24 | O=C(NC1CCCCC1)c1sc(=S)n2c1[nH]c(=O)c1ccccc12 | inactive
25 | CC1CCCCN1S(=O)(=O)c1ccc(C(=O)Nc2ccccc2-c2nc3ccccc3[nH]2)cc1 (centres undefined) | inactive
26 | Cc1c(O)ccc(C=NNc2nc(-c3cccnc3)nc3ccccc23)c1O | active
27 | O=C(CCCSc1ccccc1)Nc1nc(-c2ccco2)c(-c2ccco2)s1 | inactive
28 | COc1ccc(C=NNC(=O)c2ccc(O)cc2)cc1CN1CCCc2ccccc21 | inactive
29 | Oc1ccc(C2Nc3cccc4cccc(c34)N2)c(O)c1 | inactive
30 | Cc1ccnc(N=Cc2nc(-c3ccccc3Br)oc2O)c1 | inactive
31 | Oc1nc(Nc2cccc(Cl)c2)sc1/C=C1\C=Nc2ccccc21 | active
32 | CCn1nc([N+](=O)[O-])c(C(C#N)c2nc3cc(C(F)(F)F)ccc3s2)c(Cl)c1=O (centres undefined) | inactive
33 | Cn1c(O)c(C=NNC(=O)c2cc3ccccc3cc2O)c2ccccc21 | inactive
34 | CCc1ccc(S(=O)(=O)/N=C2\C=C(Nc3cccc(C(=O)O)c3)C(=O)c3ccccc32)cc1 | inactive
